Measured values taken from PubChem BioAssay (NCI).
The panel holds about 79,000 compounds, 15% with a hit somewhere; the sample as a whole holds those more often. Calls of active or inactive are those of the source. No stated cut-off is given here; in the data, active means growth inhibition above about 70%; inactive means the rest.

What was measured:
[1] = NCI Yeast Anticancer Drug Screen. Data for the rad50 strain (AID 155);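 further: 0% = growth of vehicle-only cultures of the same strain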; conditions: S. cerevisiae rad50 strain growth inhibition; at 50.0 µM; stronger effect = higher value
How it was run: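 Compounds were tested on a yeast strain with an engineered DNA damage repair alteration; the reported value is growth inhibition normalised to vehicle treatment.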

[2] = NCI Yeast Anticancer Drug Screen. Data for the sgs1 mgt1 strain (AID 161);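 further: 0% = growth of cultures given vehicle only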; conditions: S. cerevisiae sgs1 mgt1 strain, at 50.0 µM, stronger effect = higher value
How it was run: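 Inhibition of yeast growth, normalised to vehicle-treated controls, is reported for a strain bearing genetic alterations in DNA damage repair.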

[3] = NCI Yeast Anticancer Drug Screen. Data for the cln2 rad14 strain (AID 165);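 further: 0% = growth equal to vehicle treated cultures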; conditions: S. cerevisiae cln2 rad14 strain, at 50.0 µM, stronger effect = higher value
How it was run: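 Each compound was tested on cln2 rad14 yeast. Inhibition of growth was calculated against vehicle-exposed controls.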

[4] = NCI Yeast Anticancer Drug Screen. Data for the bub3 strain (AID 167); conditions: S. cerevisiae bub3 mutant strain, at 50.0 µM, stronger effect = higher value
How it was run: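 Growth of a checkpoint-deficient yeast mutant is measured after compound exposure. Values represent inhibition relative to vehicle.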

[5] = NCI Yeast Anticancer Drug Screen. Data for the mlh1 rad18 strain (AID 175); conditions: S. cerevisiae mlh1 rad18 strain growth inhibition; at 50.0 µM; stronger effect = higher value
How it was run: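 Vehicle-treated cultures served as the reference for growth inhibition in a yeast strain carrying DNA damage repair alterations exposed to each compound.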

[6] = NCI Yeast Anticancer Drug Screen. Data for the mec2-1 strain (AID 157); conditions: S. cerevisiae mec2-1 strain, at 50.0 µM, stronger effect = higher value
How it was run: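 Vehicle-treated cultures served as reference for growth inhibition of compound-exposed mec2-1 yeast.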

Measured: growth inhibition

CCN(CC)c1ccc2c(c1)Cc1ccccc1-2
inactive: [1] 25.8% | [2] 9.2% | [3] 4.4% | [4] -18.9% | [5] -5.65%

O=c1c2[nH]cnc2n(-c2ccccc2)c(=S)n1-c1ccccc1
inactive: [1] 6.5% | [2] -26.1% | [3] -6.55% | [4] -26.9% | [5] 13.8%

[Cl][Pt+2][Cl].[NH-]c1ccc(CC(=O)O)cc1[NH-]
inactive: [1] 48.4% | [2] 23.4% | [3] 39.8% | [4] -11.1% | [5] -4.2%

CNCCCc1cc(-c2ccc([N+](=O)[O-])cc2)n[nH]1
inactive: [1] -1.55% | [2] -3.25% | [3] 12.6% | [4] 13.6% | [5] 6.6%

Cc1cc(C)c(C#N)c(SC(C(=O)NC(C)(C)C)c2ccccc2)n1 (stereo not drawn)
inactive: [1] 2.25% | [2] 8.75% | [3] 18% | [4] -8.15% | [5] -14.3%

C(=C1\CCC/C(=C/c2ccccc2)C1=NNc1ccccc1)/c1ccccc1
inactive: [1] 19.7% | [2] 6.45% | [3] 18.1% | [4] 11% | [5] 24.1%

COC(=O)c1cc(=O)[nH]c(=O)[nH]1
inactive: [1] -10.6% | [2] -15.8% | [3] 9.45% | [4] -13.5% | [5] -15.9%

COC(=O)CCS/C=C/C(=O)O
inactive: [1] 11.1% | [2] -2.4% | [3] -34.4% | [4] 4.25% | [5] 4.35%

COc1ccccc1C1(CBr)OCCO1
inactive: [1] -6.15% | [2] 6.55% | [3] -5.4% | [4] -3.85% | [5] 9.4%

CCOC(=O)c1ccc(NCc2cccc([N+](=O)[O-])c2)cc1
inactive: [1] 10.2% | [2] 10.4% | [3] 0.45% | [5] 31.6%
active: [4] 73.8%

CNC(=O)OCc1c(COC(=O)NC)c(-c2ccc(SC)cc2)n(C)c1C
inactive: [1] 24.9% | [2] 47.4% | [3] 0.1% | [4] 2.6% | [5] 49.7%

Cc1onc(-c2c(F)cccc2Cl)c1-c1ncc(-c2ccc(Cl)cc2)o1
inactive: [1] 3.05% | [2] 29.4% | [3] 0.8% | [4] 29.8% | [5] 16.4%

Cc1cnc(N)s1
inactive: [1] 3.8% | [2] -7.8% | [3] -24.7% | [4] -11.2% | [5] 9.45%

c1ccc(CSc2nn[nH]n2)cc1
inactive: [1] -5.3% | [2] -0.8% | [3] -9.65% | [4] -2.45% | [5] -4.95%

CSc1ccc(C(=O)c2ccc(SC)cc2)cc1
inactive: [1] 5.65% | [2] 16.2% | [3] -12.8% | [4] -4.25% | [5] -17.2%

C=C(C)C(=O)NC(Cc1cnc[nH]1)C(=O)O (stereo not drawn)
inactive: [1] 8.2% | [2] 16.1% | [3] 1.15% | [4] 15.2% | [5] 0.55%

COc1cc2c(cc1OC)C1c3cc(OC)c(OC)cc3CC(=O)N1CC2 (stereo not drawn)
inactive: [1] 17.6% | [2] 38.5% | [3] 19.3% | [5] 37.6%

CCC/C(=N/NC(N)=O)c1ccco1
inactive: [1] -2.85% | [2] -8.15% | [3] -2.25% | [4] -1.7% | [5] -0.3%

COc1ccc(C2C(C#N)=C(S)N(C3OC(COC(C)=O)C(OC(C)=O)C(OC(C)=O)C3OC(C)=O)C(c3ccccc3)=C2C(C)=O)cc1 (stereo not drawn)
inactive: [1] 44% | [2] 42% | [3] -4.2% | [4] -38.9% | [5] 39%

O=NNc1ccc(Oc2ccccc2)cn1
inactive: [1] 15.4% | [2] -7.9% | [3] -9% | [4] -19.8% | [5] -1.85%

COc1cc(/C=C2/C(=O)N(C(=O)c3ccc(Cl)cc3)N=C2C)cc(OC)c1OC
inactive: [1] 10% | [2] 2.95% | [3] -48.1% | [4] 24.6% | [5] 39%

Cc1cccc2c1Oc1ccccc1C2NC(=O)OCCc1ccccc1 (stereo not drawn)
inactive: [1] -14.3% | [2] -7.25% | [3] -9.15% | [4] -8.05% | [5] 1.25%

CCOC(=O)[n+]1c(C)ccc2ccccc21
inactive: [1] -20% | [2] -9.55% | [3] -23.8% | [4] 11% | [5] -13.8%

Cc1ccc(C(C#N)c2ccc(N)cc2)cc1 (stereo not drawn)
inactive: [1] 21.9% | [2] 29.9% | [3] 17.1% | [4] 20.2% | [5] 32.5%

CC[N+](C)(CC)CC(O)C[N+]1(C)CC2CCCCC2C1 (stereo not drawn)
inactive: [1] 13.1% | [2] 6.2% | [3] -10.2% | [4] -4.65% | [5] 4.1%

COc1ccc(C(=O)c2ccc(C(=O)O)cc2)c(OC)c1
inactive: [1] -5.4% | [2] -14.6% | [3] -48.6% | [4] 5.95% | [5] -27.6%

Nc1ncnc2nc(N3CCN(CCO)CC3)[nH]c12
inactive: [1] 9.45% | [2] -34.1% | [3] -29.5% | [4] -26.2% | [5] -12.5%

CCOP(C)(=O)/C(Cc1ccc(OC)c(OC)c1)=N\O (stereo not drawn)
inactive: [1] -21.4% | [2] -14.8% | [3] 10.4% | [4] 23% | [5] -17.2%

OC(CC(c1ccccc1)c1cccc2ccccc12)(c1ccccc1)c1ccccc1 (stereo not drawn)
inactive: [1] -12.8% | [2] -14.6% | [3] -7.65% | [4] -28.4% | [5] 3.3%

Nc1c(Cl)cc2c(c1Br)C(=O)c1ccccc1C2=O
inactive: [1] 13.7% | [2] 1.1% | [3] 23.4% | [4] 11.9% | [5] 19.5%

c1ccc2c(c1)C(=Nc1ccc(N=C3c4ccccc4-c4ccccc43)cc1)c1ccccc1-2
inactive: [1] 1.8% | [2] -5.7% | [3] -1% | [4] -27.4% | [5] -20.6%

CCN(CC)CCNC(=O)c1ccc(NCN2C(=O)NC(c3ccccc3)(c3ccccc3)C2=O)cc1
inactive: [1] -24.1% | [2] 8.45% | [3] 26.3% | [4] 15.7% | [5] 50.8%

CN=C(NC#N)NCc1ccccc1
inactive: [1] 7.05% | [2] -2.6% | [3] 10.1% | [4] 20.8% | [5] 8.45%

Cc1c(C)c(C)c(CCl)c(CCl)c1C
inactive: [1] 36.1% | [2] 31.9% | [3] 10.4% | [4] 8.3% | [5] 24.6%

CCC(c1ccc(OC)cc1)c1cc2c(cc1OCCO)OCO2 (stereo not drawn)
inactive: [3] 67.7% | [4] 58.1%
active: [1] 70.9% | [2] 81.7% | [5] 96.3%

OC1c2ccccc2-c2ccc(NCc3ccc4c(c3)OCO4)cc21 (stereo not drawn)
inactive: [1] 48.8% | [2] 17.4% | [3] -5.2% | [4] -4.1% | [5] 19.4%

CNCCNc1ncc([N+](=O)[O-])s1
inactive: [6] -9.1% | [2] -37.6% | [3] -25.1% | [4] -43% | [5] -32.5%

CC(C)=CC(Cc1ccccc1)S(=O)(=O)c1nc2ccccc2s1 (stereo not drawn)
inactive: [6] 33.4% | [2] 12.1% | [3] 9.4% | [5] -16.9%
